# Experimental data taken from ChEMBL document CHEMBL1157539, “Thousands of chemical starting points for antimalarial lead identification” (Nature, 2010).
# Experiments:
# Assay type in all cases: functional
# [1] = test system: Plasmodium falciparum; test: GSK_TCMDC: Inhibition of Plasmodium falciparum 3D7 in whole red blood cells, using parasite LDH activity as an index of growth. Test compounds present at 2uM
# [2] = test system: Plasmodium falciparum; test: GSK_TCMDC: Inhibition of Plasmodium falciparum Dd2 in whole red blood cells, using parasite LDH activity as an index of growth. Test compounds present at 2uM
# [3] = test system: HepG2; test: GSK_TCMDC: Percent inhibition of human HepG2 cell line. Test compounds present at 10uM.
SMILES,Inhibition [1] [%],Inhibition [2] [%],Inhibition [3] [%]
Nc1nccc2ccc(-c3ccc(OCc4ccccc4)cc3)cc12.O=C(O)C(F)(F)F,100,67,40
O=C(Nc1ccc(Cn2ncc(N3CCCNCC3)c(Cl)c2=O)cc1)Nc1ccc(SC(F)(F)F)cc1.O=C(O)C(F)(F)F,93,68,9
CCOc1ccc(-c2nonc2NC(=O)c2cccc(Cl)c2)cc1OCC,100,99,0
CC(C)(CN)c1cc(-c2ccc(Cl)c(O)c2)c(-c2ccncc2)o1.Cl,92,97,44
CCN(CC)c1ccc2nc(N)nc(N)c2c1Cl.Cl,92,1,62
Cl.O=C1c2ccccc2CN1CCCN1CCC(Oc2ccc(F)cc2)CC1,97,1,14
Cc1ccccc1-c1nc2c(CN3CCC(O)(c4ccccc4)CC3)c(O)ccc2[nH]1,92,61,27
CC1CCC(NC(=O)c2nn(-c3ccc(Cl)cc3)c(=O)c3ccccc23)CC1 (configuration not stated),91,67,3
S=C(NCCCCCN1CCC(c2c[nH]c3ccccc23)CC1)Nc1ccc(Cl)c(Cl)c1,100,31,89
O=C(Nc1cccc(-c2ccc(-c3nc4cc(C(F)(F)F)ccc4[nH]3)s2)c1)c1cccnc1,100,99,74
Cc1cc(N[C@@H](CC(C)C)C(=O)NC2CCCC2)nc(NCC2CCCCC2)n1.O=C(O)C(F)(F)F,100,88,8
Cc1cccc(OC2CCN(c3ncc(C(=O)NCCCN4CCCC4=O)cc3Cl)CC2)c1,96,95,7
Cl.Oc1ccc(C2CNCCc3c2cc(O)c(OCc2ccccc2)c3Cl)cc1 (configuration not stated),98,8,14
CCNc1cc(C(=O)N[C@@H](Cc2ccccc2Cl)[C@H](O)CNC2CCCCC2)cc(N2CCCCS2(=O)=O)c1.Cl,99,97,6
CCOc1cc(Cc2cnc(N)nc2N)cc(OCC)c1O,89,0,6
OC(CNCc1ccccc1OCc1ccccc1)c1cc(C(F)(F)F)cc(C(F)(F)F)c1 (configuration not stated),100,99,3
Cc1cccc2nc(-c3ccc(-c4ccc(CNCc5ccc(CN)cc5)cc4)s3)[nH]c12.O=C(O)C(F)(F)F,100,85,4
CC(Nc1ccnc2cc(Cl)ccc12)c1ccc(S(N)(=O)=O)cc1 (configuration not stated),96,21,5
O=C(O)C(F)(F)F.Oc1ccc(CCNc2nc(NCCCOc3ccccc3-c3ccncc3)nc(N3CCNCC3)n2)cc1,96,0,8
Cl.O=C(c1ccc(Cl)cc1)C1CCN(CCCOc2ccc3c(c2)CCNCC3)CC1,93,23,78
CCCNCc1ccc(-c2ccc(CN(CCOC)C(=O)CCCOCc3ccccc3)cc2)nc1.O=C(O)C(F)(F)F,93,13,0
O=C(O)C(F)(F)F.O=S(=O)(NC1CCN(c2ccnc3cc(Cl)ccc23)C1)c1cccs1 (configuration not stated),100,76,6
COc1ccccc1N1CCN(C(C(=O)NCc2cccc(F)c2)c2ccc(C)cc2)CC1 (configuration not stated),94,80,4
CN(c1ccc(NC(=O)c2ccc(F)cc2)cc1)C1CCN(Cc2cccc(F)c2)C1.O=C(O)C(F)(F)F (configuration not stated),81,74,3
O=S(=O)(c1cccc2cccnc12)N1CCN(C2CCCCC2)CC1,96,10,15
CCOc1ccc(C(=O)N2CCOC(CCN3CCC4(CCc5ccccc54)CC3)(c3ccc(Cl)c(Cl)c3)C2)cc1 (configuration not stated),81,25,25
Cc1csc2nc(-c3ccccn3)nc(Nc3ccc4ncsc4c3)c12.Cl,85,91,0
COc1ccccc1NC(=O)OC(COc1ccc(N)cc1)CN1CC=C(c2ccccc2)CC1.O=C(O)C(F)(F)F (configuration not stated),90,81,16
CC(C)NCc1ccc(-c2cccc(NC(=O)c3ccc(C#N)cc3)c2)cc1.O=C(O)C(F)(F)F,100,19,8
